Reference: paper PMC10726135, “HNF4α isoforms regulate the circadian balance between carbohydrate and lipid metabolism in the liver”
In all, about 18,000 sequences were measured (“log2 normalized intensity”: median about 0.39, highest 2% from about 6.6 on). The full list was thinned out, with the highest values kept by preference.

These sequences were tested against T1, HNF4alpha2 (COS-7 nuclear extract) (Homo sapiens, UniProt P41235 1-474) (assay: protein-binding microarray; COS-7 nuclear extract on double-stranded Agilent 4x180k PBM; binding buffer, salt, pH and temperature not given in the material; high values mean tight binding). Settings: chain copies: 2; label: 3' end of strand 1 on the slide; dsDNA, one strand shown.
T1 sequence: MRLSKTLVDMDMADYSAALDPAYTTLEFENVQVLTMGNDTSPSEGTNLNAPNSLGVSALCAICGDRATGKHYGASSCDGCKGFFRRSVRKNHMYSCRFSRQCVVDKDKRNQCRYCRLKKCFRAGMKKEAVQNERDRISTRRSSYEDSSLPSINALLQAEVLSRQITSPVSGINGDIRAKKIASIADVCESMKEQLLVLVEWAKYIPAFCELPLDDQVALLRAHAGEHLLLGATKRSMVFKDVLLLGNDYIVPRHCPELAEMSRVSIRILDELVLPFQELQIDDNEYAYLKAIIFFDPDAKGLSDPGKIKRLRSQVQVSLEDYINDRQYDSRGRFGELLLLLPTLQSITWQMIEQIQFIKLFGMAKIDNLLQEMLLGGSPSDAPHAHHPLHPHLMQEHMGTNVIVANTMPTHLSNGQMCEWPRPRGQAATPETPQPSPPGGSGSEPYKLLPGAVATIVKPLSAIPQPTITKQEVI
Outline: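 Binding signal was defined as the normalized, background-corrected gProcessedSignal reported by Agilent software. It came from nuclear extracts of COS-7 cells transiently transfected with a human HNF4α isoform expression vector, applied to a custom Agilent SurePrint G3 4x180k array. That array held ~44,000 test sequences in quadruplicate as double-stranded ~60-nt oligonucleotides, and bound HNF4α was imaged at 2-µm resolution on an Agilent G2565CA scanner.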

| Sequence | binding signal [log2 normalized intensity] |
| --- | --- |
| GTTCAATGCTTCAGTGAGCCTTGACCTTCAGCCTAGGGAGATTAGAGTATCGGTCGA | 4.09 |
| AGCCCCAACCCACTGTTGCCCCTTCCAAAGGCCTAGGGAGATTAGAGTATCGGTCGA | 4.68 |
| TTTTTGGCCTTTACCCCTTGAGTTTGAACTGCCTAGGGAGATTAGAGTATCGGTCGA | 3.59 |
| GTGAGGGAGGAGACTTTGACCTCTGCTAGGGCCTAGGGAGATTAGAGTATCGGTCGA | 5.43 |
| CTTTGGACTTTTGAACTAAGGCTGGAATGAGCCTAGGGAGATTAGAGTATCGGTCGA | 2.92 |
| CTGACCTTTGCCCCCAGCCTCTCACAGTAGGCCTAGGGAGATTAGAGTATCGGTCGA | 6.87 |
| ATCTTGGGTTAGGCCTTTAGAGGATTTACTGCCTAGGGAGATTAGAGTATCGGTCGA | -0.708 |
| ACATGACCTTTGTCCGTTCCTGCCTGGAGCGCCTAGGGAGATTAGAGTATCGGTCGA | 4.82 |
| GACTCCAGTGATCTTATCGCCTAGTACTCCGCCTAGGGAGATTAGAGTATCGGTCGA | -0.841 |
| TCACCATATCCCTGAGAGGCCAGTTTGACCGCCTAGGGAGATTAGAGTATCGGTCGA | 2.83 |
| TGAAGCGACCCCTCGAGGCAACCTTTGACCGCCTAGGGAGATTAGAGTATCGGTCGA | 8.54 |
| GAATGTTGAACCTTTCTTTGTCTTTGCAATGCCTAGGGAGATTAGAGTATCGGTCGA | 2.02 |
| GATCCTCCCACTTCAGCCTCCCGAGTAGTTGCCTAGGGAGATTAGAGTATCGGTCGA | 2.81 |
| TCTGAAGATAAATGCCTTAGCTGTGACCATGCCTAGGGAGATTAGAGTATCGGTCGA | 0.619 |
| TCATTGATGAGTGACCTTTGACCTCAGAGAGCCTAGGGAGATTAGAGTATCGGTCGA | 9.89 |
| GCCAGGACAAAGGTCCTGTGGCCTGGGGAGGCCTAGGGAGATTAGAGTATCGGTCGA | 0.557 |
| GACCAGGTTGTGAGGGAGGGCACAGGCAACGCCTAGGGAGATTAGAGTATCGGTCGA | -0.298 |
| CCCATCCGCAGTGGGAGAGCAAGGGTCAAGGCCTAGGGAGATTAGAGTATCGGTCGA | 3.57 |
| AATGACCTTTGTCCAGCTGTGCCGAGCCTGGCCTAGGGAGATTAGAGTATCGGTCGA | 4.02 |
| TAAAACCATGCAAATTGCTGACTTTCTGTGGCCTAGGGAGATTAGAGTATCGGTCGA | -0.773 |
| CACCCCCATGCAAGTTCCCACAGAGCCCACGCCTAGGGAGATTAGAGTATCGGTCGA | 4.54 |
| GGAGTTGGAACGGGGGCAAGGGTCAGAGTAGCCTAGGGAGATTAGAGTATCGGTCGA | 4.26 |

| Sequence | binding signal [log2 normalized intensity] |
| --- | --- |
| CCTGTTTGACCTTCGAACCCTTGCCATTTAGCCTAGGGAGATTAGAGTATCGGTCGA | 7.04 |
| TTAAAGGGCAGAAGAAGGGATTTAGATTAGGCCTAGGGAGATTAGAGTATCGGTCGA | -0.58 |
| TCCCCACTTATTACCGGTGTGACTTTGGTTGCCTAGGGAGATTAGAGTATCGGTCGA | 2.1 |
| CATAGCAAGAGTGACCTTTGCTCCAGTTCCGCCTAGGGAGATTAGAGTATCGGTCGA | 7.45 |
| CTTTGTTTACTTAACCTTTGATCATATGCAGCCTAGGGAGATTAGAGTATCGGTCGA | 5.18 |
| AAGCCCTTCTTCTGGAGCCTCAGTAAGTTTGCCTAGGGAGATTAGAGTATCGGTCGA | 0.629 |
| TTTTTTCAAGTGTTAGCTGTTTCCAAATATGCCTAGGGAGATTAGAGTATCGGTCGA | 1.42 |
| ACCAGGGGGCAGAGTGAGCAGCACTTTTGGGCCTAGGGAGATTAGAGTATCGGTCGA | -0.845 |
| CACACACACACAGCATTCCATTCATTTTAGGCCTAGGGAGATTAGAGTATCGGTCGA | -0.727 |
| CGGTGAGGGATTGTTTAGGTACAAAGTCCAGCCTAGGGAGATTAGAGTATCGGTCGA | 8.35 |
| CTCTTTAGGCTGGACTCTGACCCATTCCTTGCCTAGGGAGATTAGAGTATCGGTCGA | 5.23 |
| AATGATTGCATAATCTGGCTCCAAAGTCTAGCCTAGGGAGATTAGAGTATCGGTCGA | 2.2 |
| TTGACCTTCTCTGTTAACCCTTTGCAGCCCGCCTAGGGAGATTAGAGTATCGGTCGA | 2.61 |
| GTGGTCCTAAGACTGACCTTTGATCATTTGGCCTAGGGAGATTAGAGTATCGGTCGA | 8.56 |
| TCCCTTTAGTGGAGTATAGGAACATGAACTGCCTAGGGAGATTAGAGTATCGGTCGA | 1.96 |
| AGAATGAGACCTGCTAGGCTGCATTCTCTGGCCTAGGGAGATTAGAGTATCGGTCGA | -0.977 |
| CCTGGTGACCTTTGTTTGGTCAAATACCTAGCCTAGGGAGATTAGAGTATCGGTCGA | 2.9 |
| TTACTCATGTGGTCCTAAGACTAACCTTTGGCCTAGGGAGATTAGAGTATCGGTCGA | 3.37 |
| AAGAGCCAAAATGTGTTAGGCAAGCAAACTGCCTAGGGAGATTAGAGTATCGGTCGA | -0.953 |
| TTCACCTTTCGCCCTTTGTCCTATGACTCTGCCTAGGGAGATTAGAGTATCGGTCGA | 4.63 |
| AGGCCTGGAACCTGTCTGACAGGATGAATTGCCTAGGGAGATTAGAGTATCGGTCGA | -0.627 |
| AGAAGCCACTGCGACCTTTGCCCTCCCTAAGCCTAGGGAGATTAGAGTATCGGTCGA | 7.38 |

| Sequence | binding signal [log2 normalized intensity] |
| --- | --- |
| TCCTCTTATCTTCAGGTTTGCTAATATCTGGCCTAGGGAGATTAGAGTATCGGTCGA | 1.35 |
| TGACCTTGCAGTGGCAAGGCAAAAGAGACAGCCTAGGGAGATTAGAGTATCGGTCGA | 1.17 |
| CCTTGACCCTTCCTCCCATTTGCTGCTCTAGCCTAGGGAGATTAGAGTATCGGTCGA | 2.08 |
| TTAGCTATCAGTGTTGACCTCTGGACCTCAGCCTAGGGAGATTAGAGTATCGGTCGA | 6.97 |
| TCAGTCTGGTTGAGGCAAGCAAAAGCCAAGGCCTAGGGAGATTAGAGTATCGGTCGA | -0.985 |
| CTTACTTGGCCTGTTTGCTGAAGGCCATGCGCCTAGGGAGATTAGAGTATCGGTCGA | 0.0452 |
| ATAAGTTTTCTCATAAAACACCCACCTTGTGCCTAGGGAGATTAGAGTATCGGTCGA | -0.452 |
| AACTTTGCAGCAGATAATTACCTGGACTCTGCCTAGGGAGATTAGAGTATCGGTCGA | 3.6 |
| CAAAGTCCGCTTGCCTGAGGGTCATGACTAGCCTAGGGAGATTAGAGTATCGGTCGA | 2.26 |
| TGTGCAGCTTTGTGTAAAACTTCAAAGAAGGCCTAGGGAGATTAGAGTATCGGTCGA | -0.427 |
| GAGGGTGGGTTCAAAGGTCAGAAAAAGCTGGCCTAGGGAGATTAGAGTATCGGTCGA | 6.66 |
| CTAGGCTCCAGGGCACTGCCCTTTGGAACCGCCTAGGGAGATTAGAGTATCGGTCGA | 6.71 |
| CTTTATACCTGTACGTTACTCTGTACCTCGGCCTAGGGAGATTAGAGTATCGGTCGA | 1.19 |
| AGTGGTTTAAAAACTTATCTTGTGACCTTTGCCTAGGGAGATTAGAGTATCGGTCGA | 6.81 |
| AGTCCAAAGGTCAGCCGGGGAAGGTGCAGGGCCTAGGGAGATTAGAGTATCGGTCGA | 5 |
| ACTTTGGGGAAATGACCTTTGTCCAGCTGTGCCTAGGGAGATTAGAGTATCGGTCGA | 6.74 |
| TTCTTCCTGTTTGACCTTCGAACCCTTGCCGCCTAGGGAGATTAGAGTATCGGTCGA | 9.01 |
| TCATTTTACAGATAAGGAAACCAAGGTCCAGCCTAGGGAGATTAGAGTATCGGTCGA | 1.45 |
| AGAGGGGGTTTGTTTTTTGCCCTTTGTACCGCCTAGGGAGATTAGAGTATCGGTCGA | 8.01 |
| CTAGTGTACAGGTGACCTTTGGAATGAACCGCCTAGGGAGATTAGAGTATCGGTCGA | 7.14 |
| CTGTTGGTGACTGACCCTGATCCCTCCCTGGCCTAGGGAGATTAGAGTATCGGTCGA | 3.18 |
| ATACTTTCAGCTAGCTGAGTGAGTAGGTTCGCCTAGGGAGATTAGAGTATCGGTCGA | 1.31 |

| Sequence | binding signal [log2 normalized intensity] |
| --- | --- |
| CCCTTTGACCTCTGCTTCCTGCTACAGAGCGCCTAGGGAGATTAGAGTATCGGTCGA | 1.87 |
| ACATGAGCTAGTGCTAAAGGTCATATCCAAGCCTAGGGAGATTAGAGTATCGGTCGA | 4.2 |
| GGAGACCTGAAACTAGACCAAGAAGACTTTGCCTAGGGAGATTAGAGTATCGGTCGA | -0.974 |
| TTTGCTCCAGTTCCCAATAATTTCCTTATCGCCTAGGGAGATTAGAGTATCGGTCGA | -0.628 |
| CTGGGGCCACCCTCCTCTCTGGGTCAAAGGGCCTAGGGAGATTAGAGTATCGGTCGA | 4.74 |
| CACATTCCTAGACCTTTGACCTTTATACCTGCCTAGGGAGATTAGAGTATCGGTCGA | 7.82 |
| TACTTTGCTTCCAAGTTATGCAGACCTTTGGCCTAGGGAGATTAGAGTATCGGTCGA | 2.14 |
| CCCCCACACCATTAGAGAACATGTACTTTGGCCTAGGGAGATTAGAGTATCGGTCGA | 3.32 |
| AGGTCAGGGAGTAGGTTTGATTTGTGAAAGGCCTAGGGAGATTAGAGTATCGGTCGA | 0.942 |
| CCCGCCTTTGACACAGGCGACCTTCGCTCGGCCTAGGGAGATTAGAGTATCGGTCGA | 5.17 |
| GATGACATCATCTGTTTGTACGCGTCGAACGCCTAGGGAGATTAGAGTATCGGTCGA | -0.199 |
| GTCTGCCTGACTCCAGAGTCCAAACTGGGAGCCTAGGGAGATTAGAGTATCGGTCGA | 2.17 |
| GGTGTGAGAGGGCAAAGGTCACAGCATTAGGCCTAGGGAGATTAGAGTATCGGTCGA | 6.76 |
| TTGGAGAATGCCTTTTGTGTAGGAGTACACGCCTAGGGAGATTAGAGTATCGGTCGA | 1.7 |
| CATCCTCATTGCCTCTGGGCTTTGATGGACGCCTAGGGAGATTAGAGTATCGGTCGA | 1.64 |
| CCTCCTGCCCTATGTCCTCCAGCTCTTGGGGCCTAGGGAGATTAGAGTATCGGTCGA | 1.53 |
| CAGCAACACTCTACTACTTGACCTTTGAAAGCCTAGGGAGATTAGAGTATCGGTCGA | 6.06 |
| TGGAGCATGACCCTTTGCAGGTGGGAGAGGGCCTAGGGAGATTAGAGTATCGGTCGA | 0.139 |
| AATTACCATTCTTGAGGACAGGCCAAATCCGCCTAGGGAGATTAGAGTATCGGTCGA | 0.0816 |
